# Compound activity deposited in PubChem by Sanford-Burnham Center for Chemical Genomics.
# hiPSC survival – increases survival of single human iPS cells; hiPSC single-cell survival, ATPlite luminescence; 100% = ROCK inhibitor wells, 0% = DMSO; survival enhancement, % at 20 µM; actives 0.044% (n = 360,000); in the data active = survival enhancement above about 18%;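 note: cells exposed to compounds for 16 hours before the ATP read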
# H9c2 TAG inh – reduces triacylglycerol accumulation in H9c2 cells | Nile Red lipid (TAG) fluorescence; cells loaded with 200 µM oleic acid | inhibition, % at 12.5 µM | actives 0.66% (n = 230,000);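 active = pattern-corrected inhibition of lipid staining of at least 50% with the nuclear-stain viability signal not falling by more than 50%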;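 note: 0% = DMSO wells and 100% = triacsin C control wells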
# beta cell repl – inducers of beta-cell replication in MIN6 cells | proliferation, % at 10 µM | actives 0.29% (n = 330,000) | AID 2380 | MIN6 cells proliferation, ATPlite luminescence, 48 h; cells starved in 0.2% serum; 100% = growth in 10% serum;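 active = compounds whose signal lies at least 3.5 SD above the mean of all wells on their plate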;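 note: 0% = DMSO-treated cells in low-serum medium and 100% = 10% serum control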
# H9c2 TAG conf – triacylglycerol accumulation inhibition, confirmation; shares compounds with H9c2 TAG inh; H9c2 lipid accumulation, Nile Red fluorescence; cells loaded with 200 µM oleic acid; inhibition, % at 12.5 µM; actives 71% (n = 990); AID 651629;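 active = mean inhibition across replicates of 40% or more; inactive = mean inhibition below 40%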;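 note: plate controls were DMSO only wells for no effect and Triacsin C treated wells for full effect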
# The depositor's hits bear a star; . = not tested or not shown; ! = a repeat was not active. An excerpt weighted towards active compounds, which were near 0.71% of everything screened.
SMILES,hiPSC survival,H9c2 TAG inh,beta cell repl,H9c2 TAG conf
COc1cc2c(cc1OC)C(=O)C(Br)CC2 (stereo unspecified),-1,4,.,.
O=[N+]([O-])c1ccc(Nc2nc(N/N=C\c3ccc4c(c3)OCO4)nc(N3CCCCC3)n2)cc1,0,66*,-5,37
CN(C)CCN(Cc1ccccc1)C(=O)c1[nH]c(C(F)(F)F)nc1-c1ccccc1,-1,.,.,.
CC1CCC(C(C)C)C(OC(=O)Cn2c(-c3ccccc3)[n+](C)c3ccccc32)C1 (stereo unspecified),-4,.,0,.
CCOc1ccc2nc(NC(=O)CN3CCN(C)CC3)sc2c1,0,68*,-3,38
c1ccc(N(c2ccccc2)c2nc(N3CCCC3)nc(-n3ccnc3)n2)cc1,0,60*,-6,43*
COc1ccccc1NC(=O)/C(C#N)=C/c1ccc(OCCN2CCOCC2)c(OC)c1,0,-1,0,.
O=C(Nc1cccc(-c2csc(Nc3cccc(C(F)(F)F)c3)n2)c1)c1cc([N+](=O)[O-])cc(C(F)(F)F)c1,-2,58*,-8,56*
Cc1ccccc1-c1cc2nc(NCc3ccc4occc4c3)n(C)c(=O)c2s1,-1,24,.,.
COc1ccc(-c2nc(NC(=O)C3CCN(c4nc5ccccc5o4)CC3)sc2C)cc1,0,66*,-5,58*
CC1CCN(c2nc3nonc3nc2N2CCC(C)CC2)CC1,-2,.,6,.
Cc1ccc(NC(=O)CSc2nnc(NC3CC3)s2)cc1S(=O)(=O)N1CCOCC1,-1,12,.,.
Cc1ccc(NC(=O)c2nc[nH]c2C(=O)NCCCCCCNC(=O)c2[nH]cnc2C(=O)Nc2ccc(C)cc2)cc1,-1,109*,-6,95*
Cn1c(=O)c2c(ncn2CC(=O)OCC(=O)NCc2ccc(Cl)cc2)n(C)c1=O,0,.,0,.
Cc1ccc(N2C(=O)C3CC(c4ccccc4)=C4C5C=CC(C6C(=O)N(c7ccc(C)cc7C)C(=O)C56)C4C3C2=O)c(C)c1 (stereo unspecified),2,51*,-4,53*
COc1ccc(/C=N/Nc2cc(C)nc(-n3nc(C)cc3C)n2)c(OC)c1,-2,.,-6,.
O=C(N/N=C/c1ccc(Cl)cc1)c1sccc1OCc1ccc(F)cc1,-2,50*,-3,54*
COc1cc(C(=O)NCCCc2ccccc2)cc(OC)c1OC,0,.,-2,.
CC(C)(C)c1ccc(C(=O)NNc2cc(N3CCCCC3)nc(N3CCCCC3)n2)cc1,-2,60*,-6,36
O=C(c1cc(-c2ccncc2)nc2ccc(Cl)cc12)N1CCN(Cc2ccc3c(c2)OCO3)CC1,2,23,-1,.
c1ccc2cc(C3OCC4(CCCC4)CO3)ccc2c1,4,19,.,.
CCc1nc2ccc(C(=O)NCc3ccc(OC)cc3)cn2c1N(CC)CCOC,0,15,.,.
CCOc1cc(C(=O)N/N=C/c2cn(-c3ccccc3)nc2-c2cc3ccccc3o2)cc(OCC)c1OCC,0,59*,.,63*
CC(C)C1C(=O)N(Cc2cn(CC3CCCCC3)nn2)CCS(=O)(=O)N1Cc1ccc(-c2cccc(CO)c2)cc1 (stereo unspecified),-2,-1,.,.
O=C(CCl)N(CCCNC(=O)C(F)(F)F)c1ccc([N+](=O)[O-])cc1,-1,68*,-4,56*
SMILES,hiPSC survival,H9c2 TAG inh,beta cell repl,H9c2 TAG conf
C=CCNc1nc(Nc2ccc(OC)c(OC)c2)c2sc(-c3ccccc3)cc2n1,-4,70*,.,82*
CC(C)(C)c1cc(NCc2ccccn2)n2ncc(-c3ccc(Cl)cc3)c2n1,1,52*,-3,44*
COCCNc1nc(Oc2ccc(NC(C)=O)cc2)c2sc(-c3ccccc3)cc2n1,-3,26,.,.
Cc1ccc(-n2nc(C(=O)NCc3ccc(C)o3)c3c4ccccc4n(C)c3c2=O)cc1,1,53*,0,21
O=C(Nc1nccs1)c1cnc2sccn2c1=O,0,8,.,.
COc1ccc(CC(N)c2csc(NC(=O)NCc3ccccc3)n2)cc1 (stereo unspecified),1,53*,.,42*
CCNC(=O)C1(C)CCCN(Cc2ccc3ccccc3c2Br)C1 (stereo unspecified),-2,-13,.,.
CC(=O)O[C@H]1C[C@@]2(C)[C@@H](C[C@@H](O)[C@H]3[C@@]4(C)CC[C@@H](O)[C@@H](C)[C@@H]4CC[C@@]32C)/C1=C(\CCC=C(C)C)C(=O)O,-1,61*!,-8,56*
COC(=O)c1ccc(C(=O)OC)nc1,-1,-1,0,.
Cc1ccccc1NC(=O)Cn1nnc(C(=O)NCc2ccco2)c1N,1,.,-2,.
Cc1ccc(NC(=O)c2nc[nH]c2C(=O)NCCCCCNC(=O)OC(C)(C)C)cc1,-2,.,-2,.
CC(=O)c1ccc(-c2cnc3c(NC=O)cc(-c4ccc(C(=O)NC5CC5)cc4)cn23)cc1,-5,54*,.,52*
COc1cccc(CNC(=O)c2ccc(CS(=O)Cc3ccccc3Cl)o2)c1 (stereo unspecified),1,-9,.,.
Cc1ccc(C(=O)OC(C)C(=O)NC2CCCCC2)cc1S(=O)(=O)N1CCCCC1 (stereo unspecified),0,-8,5,.
CCN(CC)c1ccc2cc(C(=O)c3cccs3)c(=O)oc2c1,2,.,.,.
Cc1ccc(C)c(N2CCN(C(=S)NC3CCCCC3)CC2)c1,-2,0,-3,.
COc1ccc(OCC(=O)Nc2ccc3c(c2)nc(CCNC(C)=O)n3C)cc1,0,.,0,.
CNc1ccccc1C(=O)OC(C)C(=O)Nc1ccc(Cl)cn1 (stereo unspecified),0,-1,-1,.
O=C(NC(c1ccccc1)c1ccsc1)C1CCN(CCOc2ccc(Cl)cc2Cl)CC1 (stereo unspecified),6,0,.,.
CC(C)C[C@@H]1Cc2[nH]c(=S)[nH]c(=O)c2[C@H](CCc2ccccc2)O1,0,.,.,.
COc1cc(OC)c2c(-c3ccccc3)cc(=O)oc2c1C(CCN1CCCCC1)c1ccc(N(C)C)cc1 (stereo unspecified),-3,68*,-8,55*
CN(C)CCNC(=O)c1coc(=O)c(Br)c1,-4,0,-6,.
O=C(NCc1nnnn1-c1ccc(F)cc1)c1ccc([N+](=O)[O-])o1,0,65*,-2,82*
Brc1cccc(-c2nc3ccc(Br)cn3c2Cc2ccccc2)c1,2,.,.,.
CCOC(=O)c1ccc(NC(=O)c2nc[nH]c2C(=O)NCCCNC(=O)c2[nH]cnc2C(=O)Nc2ccc(C(=O)OCC)cc2)cc1,-3,13,-6,.
